The text below walks through data of PubChem BioAssay (NCI).

Experiment in all cases: NCI-60 one-dose screen, 48 h (100 = growth as untreated, 0 = no growth, -100 = all killed)
Test [1] relates to K-562 leukemia. The note with it: 10 µM unless noted.
Test [2] concerns MALME-3M melanoma. The note with it: 10 µM unless noted.
The subject of test [3] is RXF 393 renal. The note with it: 10 µM unless noted.
For test [4], the system named is SF-295 CNS. The note with it: 10 µM unless noted.
In test [5] the test system is UACC-257 melanoma. As to conditions: 10 µM unless noted.
Test [6] has as its system HCT-15 colon. The note with it: 10 µM.
The test system of test [7] is UACC-62 melanoma. The note with it: 10 µM unless noted.
The subject of test [8] is LOX IMVI melanoma. The note with it: 10 µM unless noted.
The subject of test [9] is SK-MEL-2 melanoma. The note with it: 10 µM unless noted.
Test [10] has as its system TK-10 renal. As to conditions: 10 µM unless noted.
The test system of test [11] is ACHN renal. The note with it: 10 µM unless noted.
The subject of test [12] is A498 renal. The note with it: 10 µM unless noted.
The test system of test [13] is HL-60(TB) leukemia. As to conditions: 10 µM unless noted.
The test system of test [14] is MOLT-4 leukemia. As to conditions: 10 µM.
In test [15] the test system is OVCAR-8 ovarian. As to conditions: 10 µM unless noted.
For test [16], the system named is OVCAR-4 ovarian. As to conditions: 10 µM unless noted.
Test [17] has as its system NCI/ADR-RES ovarian. As to conditions: 10 µM unless noted.
Test [18] relates to T-47D breast. As to conditions: 10 µM unless noted.
In test [19] the test system is BT-549 breast. As to conditions: 10 µM.
For test [20], the system named is HCC-2998 colon. The note with it: 10 µM unless noted.

Compounds without any hit were thinned out: in the full panel of roughly 83,000, 20% have a hit.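 Percent growth is the endpoint: 0 to 100 indicates growth inhibition (40 means 60% inhibition), 0 means no net growth, and negative values indicate cell death.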 A number with no mark means an inactive call. Calls of active or inactive are those of the source. The calls were made as follows: active = growth percent below 10; inactive = the rest.

In the case of `C1CNC2CCCC2C1` (configuration not stated), the growth was 112% in test [1]; 99.4% in [2]; 93.1% in [3]; 104% in [4]; 106% in [5]; 99.2% in test [6]. The growth was 108% in test [7]; 101% in test [8]; 106% in test [9]; 103% in [10]; 103% in [11]; 107% in [12]. In addition, the growth in test [13] was 117%; in test [14] it was 116%; in [15], 106%; in test [16] it was 102%; in [17], 109%; in [18], 108%. The growth is 102% in test [19] and 107% in [20].
For the compound `C[CH2][Sn]([CH2]C)([CH2]C)[NH]S(=O)(=O)c1ccc(C)cc1`, the growth in [1] was 116%; in test [2] it was 110%; in [3] it was 123%; in [4] it was 104%; in test [5], 105%; in test [6], 96.5%. For the same compound, the growth is 100% in [7]; 92.3% in test [8]; 119% in [9]; 109% in test [10]; 68% in [12]; 104% in [13]. Further, the growth in test [14] is 101%; in test [15], 104%; in test [16] it was 103%; in test [17] it was 104%; in test [18], 100%; in [20], 99.9%.
As to `CC(N)Cc1ccc(O)cc1` (configuration not stated), the growth in test [1] was 94.8%; in test [2], 98.6%; in test [3] it was 112%; in [4], 118%; in [5], 94.6%; in test [6], 113%. Also, the growth is 105% in test [7]; 99.2% in test [8]; 94.8% in [9]; 98.3% in test [10]; 108% in [11]; 80.7% in test [12]. The growth was 90.2% in test [13]; 83.4% in test [14]; 101% in test [15]; 124% in test [16]; 103% in [17]; 98.3% in test [18]. Moreover, the growth is 126% in test [19] and 111% in test [20].
For `O=C1NC(=S)NC(=O)C1=Cc1ccccc1`, the growth in test [2] was 132%; in test [3] it was 115%; in test [4], 97.9%; in test [5], 115%; in test [6] it was 99.5%; in test [7], 106%. Further, the growth in test [8] is 85.1%; in [9], 196%; in test [10] it was 182%; in test [11] it was 100%; in test [14], 115%; in [15], 110%. The growth in test [16] is 114%; in [17], 97.7%; in test [18], 93.4%; in test [20], 106%.
Regarding `O=[N+]([O-])c1ccccc1N1CCNCC1`, the growth is 91.7% in test [1]; 89% in test [2]; 121% in [3]; 104% in test [4]; 94.4% in test [5]; 105% in test [6]. The growth was 95.8% in [7]; 95.8% in [8]; 106% in [9]; 96.2% in test [10]; 105% in [11]; 97.6% in test [12]. For the same compound, the growth in test [13] is 80.1%; in test [14], 103%; in test [15], 107%; in test [16], 99.4%; in test [17], 93.6%; in test [18] it was -4.84% (active). The growth was 111% in test [19] and 100% in test [20].
For `COc1cc(C2=NN(c3ccccc3)C(c3sc(N(CCCl)CCCl)nc3Cl)C2)cc(OC)c1OC` (configuration not stated), the growth is 74.3% in test [1]; 121% in [2]; 106% in [3]; 89.4% in test [4]; 87.4% in test [5]; 97.5% in [6]. Further, the growth in test [7] was 48.4%; in test [8], 92.7%; in [9] it was 85.2%; in [10], 102%; in test [11], 88.8%; in [12], 93.2%. Also, the growth in [13] was 96.2%; in test [14], 70.9%; in test [15] it was 90.4%; in [16], 87.5%; in test [17], 93.8%; in test [18] it was 68.7%. The growth in test [19] is 95.4%; in [20], 99.9%.
As to `CCC[CH2][Sn]([CH2]CCC)([CH2]CCC)[O]C(=O)CC`, the growth was -30.2% (active) in test [1]; -75.8% (active) in test [2]; -81.4% (active) in [4]; -94.2% (active) in test [5]; -72.9% (active) in [6]; -90% (active) in test [7]. The growth is -83.3% (active) in [8]; -83.2% (active) in test [9]; -97.1% (active) in test [10]; -96.7% (active) in test [11]; -96.4% (active) in [12]; -1.98% (active) in test [13]. The growth in test [14] was 7.41% (active); in test [15], -70.4% (active); in test [16] it was -99.4% (active); in test [17], -87% (active); in [18], -74.4% (active); in test [19], -98.5% (active). The growth in [20] was -94.5% (active).
For the compound `COc1ccc(/C=C\c2cc(OC)c(OC)c(OC)c2)cc1N/C=C\C(=O)c1c[nH]c2ccccc12`, the growth was 13.7% in test [1]; 57.8% in [2]; 29.2% in test [3]; -11.8% (active) in [4]; 78.2% in test [5]; 12.5% in [6]. Moreover, the growth was 31% in test [7]; 19.6% in [8]; 32.3% in test [9]; 60.1% in [10]; 15% in test [11]; -13.6% (active) in test [12]. Also, the growth in test [13] is -11.4% (active); in [14] it was 14.4%; in [15], 21.4%; in test [17] it was 0.644% (active); in test [18] it was 81.7%; in [19], 6.79% (active). Also, the growth in test [20] is 21.4%.
